# Measurements: PubChem BioAssay (NCATS)
# Where “and” joins values, the source holds several entries; their conditions need not be identical. Equal entries are not always repeated. Inconclusive results are not listed. Where a call stands in place of a potency, no number is given. Some compounds were tested as several samples or in several runs, with calls that do not always agree. Unmarked numbers belong to inactive results. Calls of active or inactive are those of the source. Calls follow the shape of the dose curve; as a rule, active = well fitted curve in the direction sought with a large enough effect; inconclusive = small, poorly fitted or top-dose-only effect, or another doubt; inactive = no such curve, though single readings can be large; an effect the other way counts as inactive or inconclusive.
# Columns and labels:
# HeLa = experiment: Primary qHTS to identify gynecologic anti-cancer compounds using libraries of approved drugs and bioactive compounds (AID 1345084); conditions: Gynecologic cancer cell panel viability, ATPlite luminescence, 48 h; series mostly up to 57.5 µM; also: nearly all actives have a fitted effect of over 55% in size
# Method in brief: (§1)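 Five-concentration response, 48 h; readout is ATP-driven luciferase luminescence.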
# Hek293T = experiment: as above; conditions: Gynecologic cancer cell panel viability, ATPlite luminescence, 48 h, control line for the selectivity index; series mostly up to 57.5 µM
# Method in brief: as §1
# JEG-3 = experiment: as above; conditions: Gynecologic cancer cell panel viability, ATPlite luminescence, 48 h; series mostly up to 57.5 µM
# Method in brief: as §1
# OV90 = experiment: as above; conditions: Gynecologic cancer cell panel viability, ATPlite luminescence, 48 h; series mostly up to 57.5 µM
# Method in brief: as §1
# PA-1 = experiment: as above; conditions: Gynecologic cancer cell panel viability, ATPlite luminescence, 48 h; series mostly up to 57.5 µM
# Method in brief: as §1
# SKOV3 = experiment: as above; conditions: Gynecologic cancer cell panel viability, ATPlite luminescence, 48 h; series mostly up to 57.5 µM
# Method in brief: as §1
# Tov-21-G = experiment: as above; conditions: Gynecologic cancer cell panel viability, ATPlite luminescence, 48 h; series mostly up to 57.5 µM
# Method in brief: as §1
# Tov112D = experiment: as above; conditions: Gynecologic cancer cell panel viability, ATPlite luminescence, 48 h; series mostly up to 57.5 µM
# Method in brief: as §1
# [1] = Drug repurposing screens with cells derived from glioblastoma tumor samples (AID 1345199); conditions: GBM patient neurospheres viability, ATP luminescence, 48 h; also: nearly all actives have a fitted effect of over 40% in size
# Method in brief: (§2)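 Primary testing used CD133+ neurospheres from four GBM patients, seven concentrations, 48 h exposure and ATP-based viability; confirmation added three slower-growing patient lines.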
# astro = experiment: as above; conditions: viability, ATP luminescence, 48 h; series mostly up to 45.9 µM
# Method in brief: as §2
# [2] = at 45.9 µM (top of the series), tumour line B
# [3] = at 45.9 µM (top of the series), tumour line D
# [4] = at 46.1 µM (top of the series), tumour line C
# [5] = at 46 µM (top of the series), tumour line A
# Potency is read from the fitted curve at half-maximal effect.
smiles,measurement,setting,value
NNC(=O)c1ccncc1,Potency,HeLa,inactive
same,Potency,Hek293T,inactive
same,Potency,JEG-3,inactive
same,Potency,OV90,inactive
same,Potency,PA-1,inactive
same,Potency,SKOV3,inactive
same,Potency,Tov-21-G,inactive
same,Potency,Tov112D,inactive
same,"activity, negative = cell killing",[1]; [2],-4.35%
same,"activity, negative = cell killing",[1]; [3],-4.61%
same,"activity, negative = cell killing",[1]; [4],-1.87%
same,Potency,astro,inactive
CCOC(=O)[C@H](CCc1ccccc1)N[C@H]1CCc2ccccc2N(CC(=O)O)C1=O,Potency,HeLa,inactive
same,Potency,Hek293T,inactive
same,Potency,JEG-3,inactive
same,Potency,OV90,inactive
same,Potency,PA-1,inactive
same,Potency,Tov-21-G,inactive
same,Potency,Tov112D,inactive
CNS(=O)(=O)CCc1ccc2[nH]cc(C3CCN(C)CC3)c2c1,Potency,HeLa,inactive
same,Potency,Hek293T,inactive
same,Potency,JEG-3,inactive
same,Potency,OV90,inactive
same,Potency,PA-1,inactive
same,Potency,SKOV3,inactive
same,Potency,Tov-21-G,inactive
same,Potency,Tov112D,inactive
same,"activity, negative = cell killing",[1]; [2],-8.38%
same,"activity, negative = cell killing",[1]; [3],2.37%
same,"activity, negative = cell killing",[1]; [4],9.59%
same,Potency,astro,inactive
O=C(O)c1cc(=O)[nH]c(=O)[nH]1,Potency,HeLa,inactive
same,Potency,Hek293T,inactive
same,Potency,JEG-3,inactive
same,Potency,OV90,inactive
same,Potency,PA-1,inactive
same,Potency,SKOV3,inactive
same,Potency,Tov-21-G,inactive
same,Potency,Tov112D,inactive
same,"activity, negative = cell killing",[1]; [2],-3.6%
same,"activity, negative = cell killing",[1]; [3],11.2%
same,"activity, negative = cell killing",[1]; [5],-24.7%
same,"activity, negative = cell killing",[1]; [4],-0.704%
same,Potency,astro,inactive
N[C@@H](C(=O)N[C@@H]1C(=O)N2C(C(=O)O)=C(Cl)CS[C@H]12)c1ccccc1,"activity change, negative = cytotoxicity",HeLa,2.57% [at 11.6 µM]
same,"activity change, negative = cytotoxicity",Hek293T,4.98% [at 11.6 µM]
same,"activity change, negative = cytotoxicity",JEG-3,1.47% [at 11.6 µM]
same,"activity change, negative = cytotoxicity",OV90,0.914% [at 11.6 µM]
same,"activity change, negative = cytotoxicity",PA-1,14.4% [at 11.6 µM]
same,"activity change, negative = cytotoxicity",SKOV3,12.2% [at 11.6 µM]
same,"activity change, negative = cytotoxicity",Tov-21-G,0.747% [at 11.6 µM]
same,"activity change, negative = cytotoxicity",Tov112D,2.46% [at 11.6 µM]
same,"activity, negative = cell killing",[1]; [2],-8.97%
same,"activity, negative = cell killing",[1]; [3],11.2%
same,"activity, negative = cell killing",[1]; [4],7.75%
same,Potency,astro,inactive
COC(c1ccccc1)(c1ccccc1)[C@H](Oc1nc(C)cc(C)n1)C(=O)O,Potency,HeLa,inactive
same,Potency,Hek293T,inactive
same,Potency,JEG-3,inactive
same,Potency,OV90,inactive
same,Potency,PA-1,inactive
same,Potency,SKOV3,inactive
same,"activity, negative = cell killing",[1]; [2],-11%
same,"activity, negative = cell killing",[1]; [3],-22.7%
same,"activity, negative = cell killing",[1]; [5],-16.8%
same,"activity, negative = cell killing",[1]; [4],2.92%
same,Potency,astro,inactive
O=NN(CCCl)C(=O)NC1CCCCC1,Potency,HeLa,inactive
same,Potency,Hek293T,inactive
same,Potency,JEG-3,inactive
same,Potency,OV90,inactive
same,Potency,PA-1,inactive
same,Potency,SKOV3,inactive
same,Potency,Tov-21-G,inactive
same,Potency,Tov112D,inactive
same,"activity, negative = cell killing",[1]; [2],-2.15%
same,"activity, negative = cell killing",[1]; [3],-13.5%
same,"activity, negative = cell killing",[1]; [4],-16.6%
same,Potency,astro,inactive
Nc1nc(F)nc2c1ncn2[C@@H]1O[C@H](CO)[C@@H](O)[C@@H]1O,Potency,HeLa,inactive
same,Potency,Hek293T,inactive
same,Potency,JEG-3,inactive
same,Potency,OV90,inactive
same,Potency,PA-1,inactive
same,Potency,SKOV3,inactive
same,Potency,Tov112D,17.8 µM (active)
same,"activity, negative = cell killing",[1]; [2],-27.2%
same,"activity, negative = cell killing",[1]; [4],-19% and -29.8%
same,Potency,[1]; tumour line A,10 µM (active)
same,Potency,[1]; tumour line D,20 µM (active)
same,Potency,astro,inactive
CNNCc1ccc(C(=O)NC(C)C)cc1,Potency,HeLa,inactive
same,Potency,Hek293T,inactive
same,Potency,JEG-3,inactive
same,Potency,OV90,inactive
same,Potency,PA-1,inactive
same,Potency,SKOV3,inactive
same,Potency,Tov-21-G,inactive
same,Potency,Tov112D,inactive
same,"activity, negative = cell killing",[1]; [2],-4.85%
same,"activity, negative = cell killing",[1]; [3],-17.7%
same,"activity, negative = cell killing",[1]; [4],-14.6%
same,Potency,astro,inactive
Cc1ccnc2c1NC(=O)c1cccnc1N2C1CC1,Potency,HeLa,inactive
same,Potency,Hek293T,inactive
same,Potency,JEG-3,inactive
same,Potency,OV90,inactive
same,Potency,PA-1,inactive
same,Potency,Tov-21-G,inactive
same,Potency,Tov112D,inactive
same,"activity, negative = cell killing",[1]; [2],-8.19%
same,"activity, negative = cell killing",[1]; [3],4.3%
same,"activity, negative = cell killing",[1]; [5],-21.5%
same,"activity, negative = cell killing",[1]; [4],-3.33%
CCc1c2c(nc3ccc(OC(=O)N4CCC(N5CCCCC5)CC4)cc13)-c1cc3c(c(=O)n1C2)COC(=O)[C@]3(O)CC,Potency,HeLa,inactive
same,Potency,Hek293T,inactive
same,Potency,JEG-3,inactive
same,Potency,OV90,inactive
same,Potency,PA-1,12.6 µM (active)
same,Potency,Tov-21-G,inactive
same,Potency,Tov112D,10 µM (active)
same,"activity, negative = cell killing",[1]; [4],-5.46%
same,Potency,[1]; tumour line A,1 µM (active)
CN(C)CCc1c[nH]c2ccc(C[C@H]3COC(=O)N3)cc12,Potency,HeLa,inactive
same,Potency,Hek293T,inactive
same,Potency,JEG-3,inactive
same,Potency,OV90,inactive
same,Potency,PA-1,inactive
same,Potency,SKOV3,inactive
same,Potency,Tov-21-G,inactive
same,Potency,Tov112D,inactive
same,"activity, negative = cell killing",[1]; [2],-19.9%
same,"activity, negative = cell killing",[1]; [3],-11%
same,"activity, negative = cell killing",[1]; [4],4.56%
same,Potency,astro,inactive
Nc1nc(N)nc(-c2cc(Cl)ccc2Cl)n1,Potency,HeLa,inactive
same,Potency,Hek293T,inactive
same,Potency,JEG-3,inactive
same,Potency,OV90,inactive
same,Potency,PA-1,inactive
same,Potency,SKOV3,inactive
same,Potency,Tov-21-G,inactive
same,Potency,Tov112D,inactive
same,"activity, negative = cell killing",[1]; [2],1.99%
same,"activity, negative = cell killing",[1]; [3],7.54%
same,"activity, negative = cell killing",[1]; [4],13.1%
same,Potency,astro,inactive
NC(=O)N1c2ccccc2CC(=O)c2ccccc21,Potency,HeLa,inactive
same,Potency,Hek293T,inactive
same,Potency,JEG-3,inactive
same,Potency,OV90,inactive
same,Potency,PA-1,inactive
same,Potency,SKOV3,inactive
same,Potency,Tov-21-G,inactive
same,Potency,Tov112D,inactive
same,"activity, negative = cell killing",[1]; [2],-29.6%
same,"activity, negative = cell killing",[1]; [3],-1.67%
same,"activity, negative = cell killing",[1]; [4],-9.41%
same,Potency,astro,inactive
Clc1ccccc1CN1CCc2sccc2C1,Potency,HeLa,inactive
same,Potency,Hek293T,inactive
same,Potency,JEG-3,inactive
same,Potency,OV90,inactive
same,Potency,SKOV3,inactive
same,Potency,Tov-21-G,inactive
same,Potency,Tov112D,inactive
same,"activity, negative = cell killing",[1]; [2],-14.5%
same,"activity, negative = cell killing",[1]; [3],-10.5%
same,"activity, negative = cell killing",[1]; [4],4.64%
O=P(O)(O)C(O)(Cc1cccnc1)P(=O)(O)O,Potency,HeLa,inactive
same,Potency,Hek293T,inactive
same,Potency,JEG-3,inactive
same,Potency,OV90,inactive
same,Potency,PA-1,inactive
same,Potency,SKOV3,inactive
same,Potency,Tov-21-G,inactive
same,Potency,Tov112D,inactive
same,"activity, negative = cell killing",[1]; [2],-9.54%
same,"activity, negative = cell killing",[1]; [3],-7.26%
same,"activity, negative = cell killing",[1]; [4],2.44%
same,Potency,astro,inactive
CCOC(=O)c1ccc(OC(=O)CCCCCN=C(N)N)cc1,Potency,HeLa,inactive
same,Potency,Hek293T,inactive
same,Potency,JEG-3,inactive
same,Potency,OV90,inactive
same,Potency,PA-1,inactive
same,Potency,SKOV3,inactive
same,Potency,Tov-21-G,inactive
same,Potency,Tov112D,inactive
same,"activity, negative = cell killing","[1]; at 20 µM (top of the series), tumour line C",-4.52%
same,"activity, negative = cell killing","[1]; at 21.2 µM (top of the series), tumour line B",-7.17%
same,"activity, negative = cell killing","[1]; at 21.2 µM (top of the series), tumour line D",-2.23%
same,"activity, negative = cell killing","[1]; at 21.3 µM (top of the series), tumour line A",-25.1%
same,Potency,astro,inactive
